Experimental data as given in PubChem BioAssay (NCATS).
Results filed as inconclusive are left out. Activity calls are given as the source filed them. Calls follow the shape of the dose curve; as a rule, active = well fitted curve in the direction sought with a large enough effect; inconclusive = small, poorly fitted or top-dose-only effect, or another doubt; inactive = no such curve, though single readings can be large; an effect the other way counts as inactive or inconclusive.

How the values were obtained:
[1] = qHTS of pediatric cancer cell lines to identify multiple opportunities for drug repurposing: Primary screen for SK-N-SH cells (AID 1347098); also: nearly all actives have a fitted effect of over 65% in size; also: potency is read from the fitted curve at half-maximal effect
Summary of the method: (§1)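 Cells (500-1,000/well) rested 5 h, then received compounds for 48 h; metabolically active cells were measured by CellTiter-Glo luminescence. Final concentrations spanned up to 46 µM (MIPE, 11-point) or 0.59 nM-46 µM (NPC, 8-point) in primary screens, 11-point in follow-ups.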

[2] = qHTS of pediatric cancer cell lines to identify multiple opportunities for drug repurposing: Primary screen for LAN-5 cells (AID 1347100); also: potency is read from the fitted curve at half-maximal effect
Summary of the method: (§2)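 Cells (500-1,000/well) in growth media were settled 5 h at 37 degrees C, then given compounds for 48 h. Viability was read as CellTiter-Glo luminescence. Primary runs used MIPE at 11 points (0.78 nM-46 µM) and NPC at 8 points (0.59 nM-46 µM); follow-ups used 11 points.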

[3] = qHTS of pediatric cancer cell lines to identify multiple opportunities for drug repurposing: Primary screen for BT-12 cells (AID 1347101); also: nearly all actives have a fitted effect of over 25% in size; also: potency is read from the fitted curve at half-maximal effect
Summary of the method: as §1

[4] = qHTS of pediatric cancer cell lines to identify multiple opportunities for drug repurposing: Primary screen for Rh18 cells (AID 1347102); also: nearly all actives have a fitted effect of over 65% in size; also: potency is read from the fitted curve at half-maximal effect
Summary of the method: as §2

[5] = qHTS of pediatric cancer cell lines to identify multiple opportunities for drug repurposing: Primary screen for OHS-50 cells (AID 1347103); also: nearly all actives have a fitted effect of over 40% in size; also: potency is read from the fitted curve at half-maximal effect
Summary of the method: as §1

[6] = qHTS of pediatric cancer cell lines to identify multiple opportunities for drug repurposing: Primary screen for RD cells (AID 1347104); also: nearly all actives have a fitted effect of over 55% in size; also: potency is read from the fitted curve at half-maximal effect
Summary of the method: (§3)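 Plated cells (500-1,000 per well, growth media) were allowed to settle for 5 hours, treated with compound dilutions for 48 hours, then lysed with CellTiter-Glo for 15 min at room temperature before luminescence reading.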

[7] = qHTS of pediatric cancer cell lines to identify multiple opportunities for drug repurposing: Primary screen for MG 63 (6-TG R) cells (AID 1347105); also: nearly all actives have a fitted effect of over 50% in size
Summary of the method: as §3

[8] = qHTS of pediatric cancer cell lines to identify multiple opportunities for drug repurposing: Primary screen for control Hh wild type fibroblast cells (AID 1347106);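 also: series mostly up to about 46 µM; a drop in luminescence marks cytotoxicity and a rise apparent proliferation; nearly all actives have a fitted effect of over 55% in size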
Summary of the method: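 Viability after 48 h compound treatment at 37C, 500-1,000 cells/well, read as ATP luminescence with CellTiter-Glo. Primary screens used 11-point (MIPE, 0.78 nM-46 µM) or 8-point (NPC, 0.59 nM-46 µM) final concentrations; follow-up screens used 11-point dilutions.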

[9] = qHTS of pediatric cancer cell lines to identify multiple opportunities for drug repurposing: Primary screen for Rh30 cells (AID 1347107); also: series mostly up to about 46 µM; nearly all actives have a fitted effect of over 75% in size
Summary of the method: as §2

[10] = qHTS of pediatric cancer cell lines to identify multiple opportunities for drug repurposing: Primary screen for Rh41 cells (AID 1347108);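 also: series mostly up to about 46 µM; luminescence drop marks cytotoxic hits; nearly all actives have a fitted effect of over 70% in size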
Summary of the method: as §3

[11] = qHTS of pediatric cancer cell lines to identify multiple opportunities for drug repurposing: Confirmatory screen for A673 cells (AID 1347110);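 also: potency is read from the fitted curve at half-maximal effect; cells exposed to compound for 48 h before the viability read; nearly all actives have a fitted effect of over 65% in size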
Summary of the method: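 Concentration-response curves came straight from titrations: 11 points (0.78 nM to 46 µM) for MIPE and several concentrations (0.59 nM to 46 µM) for NPC in primary, 11 points in follow-up. Readout: ATP luminescence at 48 h.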

[12] = qHTS of pediatric cancer cell lines to identify multiple opportunities for drug repurposing: Confirmatory screen for BT-12 cells (AID 1347112); also: nearly all actives have a fitted effect of over 55% in size
Summary of the method: as §2

[13] = qHTS of pediatric cancer cell lines to identify multiple opportunities for drug repurposing: Confirmatory screen for LAN-5 cells (AID 1347113); also: nearly all actives have a fitted effect of over 65% in size
Summary of the method: as §2

[14] = qHTS of pediatric cancer cell lines to identify multiple opportunities for drug repurposing: Confirmatory screen for DAOY cells (AID 1347114); also: nearly all actives have a fitted effect of over 65% in size
Summary of the method: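 Viability measured as metabolically active cells via CellTiter-Glo luminescence following 48 hours of compound exposure, 11-point dilutions in confirmatory testing. 500-1,000 cells/well plated 5 hours before dosing; controls were DMSO and 2.3 µM bortezomib.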

[15] = qHTS of pediatric cancer cell lines to identify multiple opportunities for drug repurposing: Confirmatory screen for TC32 cells (AID 1347118)
Summary of the method: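 Measured quantity: luminescence from CellTiter-Glo, reflecting metabolically active TC32 cells following 48 h of compound. Curves came straight from multi-point titrations, with 8 or 11 points in primary and 11 in confirmatory screening.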

[16] = qHTS of pediatric cancer cell lines to identify multiple opportunities for drug repurposing: Confirmatory screen for MG 63 (6-TG R) cells (AID 1347119); also: nearly all actives have a fitted effect of over 55% in size
Summary of the method: as §2

[17] = qHTS of pediatric cancer cell lines to identify multiple opportunities for drug repurposing: Primary screen for NB1643 cells (AID 1347099); also: nearly all actives have a fitted effect of over 50% in size
Summary of the method: as §3

Measured: Potency

CCOC(=O)C(=O)c1csc(NC=O)n1
not listed: [11] | [12] | [13] | [14] | [15] | [16] | [17]
inactive: all other assays above

COc1ccc2cc(C=O)ccc2c1
not listed: [11] | [12] | [13] | [14] | [15] | [16] | [17]
inactive: all other assays above

CC(NCCC(c1ccccc1)c1ccccc1)c1ccccc1 (centres undefined)
active: [1] 27.3 µM | [2] 23.7 µM | [3] 27.6 µM | [5] 17.4 µM
inactive: [8]

CCCCCOc1ccccc1/C(=C\SC)n1ccnc1
inactive: [1] | [2] | [4] | [7] | [9]

CC(=O)OCC(=O)[C@@]1(O)CCC2C3CCC4=CC(=O)CC[C@]4(C)C3[C@@H](O)C[C@@]21C (some centres undefined)
active: [11] 16.5 µM | [15] 26.1 µM
not listed: [5] | [17]
inactive: all other assays above

CCN(CC)CCOc1ccc(/C(=C(\Cl)c2ccccc2)c2ccccc2)cc1
active: [1] 30.7 µM | [2] 18.8 µM | [3] 15.5 µM | [5] 24.6 µM | [6] 23.7 µM
inactive: [8] | [9]

O=C1NCCN1CCN1CCC(c2cn(-c3ccc(F)cc3)c3ccc(Cl)cc23)CC1
inactive: [9]
active: [1] 21.7 µM | [2] 8.41 µM | [5] 11 µM | [6] 26.6 µM

Nc1c(I)cc(I)c(C(=O)N(CCC(=O)O)c2ccccc2)c1I
inactive: [1] | [2] | [4] | [5] | [7] | [8] | [9] | [10]

CN1Cc2cc(C(=O)N3CCC(C4CCNCC4)CC3)ccc2NC(CC(=O)O)C1=O (centres undefined)
inactive: [17] | [2] | [3] | [4] | [5] | [6] | [7] | [8] | [9]

Oc1cccc2[nH]ccc12
not listed: [1] | [11] | [12] | [13] | [14] | [15] | [16]
inactive: all other assays above

NC(=O)C1(N2CCCCC2)CCN(CCCN2c3ccccc3CCc3ccc(Cl)cc32)CC1
active: [1] 13.7 µM | [3] 19.5 µM | [5] 24.6 µM

COC(=O)[C@H]1[C@H]2C[C@@H]3c4[nH]c5cc(OC)ccc5c4CCN3C[C@H]2C[C@@H](OC(=O)/C=C/c2ccc(O)c(OC)c2)[C@@H]1OC
active: [1] 21.7 µM | [5] 34.7 µM

CO[C@@]1(NC(=O)CSC[C@@H](N)C(=O)O)C(=O)N2C(C(=O)O)=C(CSc3nnnn3C)CS[C@@H]21
not listed: [1] | [11] | [12] | [13] | [14] | [15] | [16]
inactive: all other assays above

C=C(C)C(=O)OCC(O)CO (centres undefined)
not listed: [1] | [11] | [12] | [13] | [14] | [15] | [16]
inactive: all other assays above

Cc1cccc(N(C)C(=S)Oc2ccc3c(c2)C2CCC3C2)c1 (centres undefined)
inactive: [1] | [2] | [7] | [9] | [10]

CC[C@@H]([C@H](C)O)n1ncn(-c2ccc(N3CCN(c4ccc(OC[C@@H]5CO[C@@](Cn6cncn6)(c6ccc(F)cc6F)C5)cc4)CC3)cc2)c1=O
inactive: [1] | [4] | [8] | [9]
active: [5] 13.8 µM

C[C@@H](O[C@H]1OCCN(Cc2n[nH]c(=O)[nH]2)[C@H]1c1ccc(F)cc1)c1cc(C(F)(F)F)cc(C(F)(F)F)c1
active: [1] 34.4 µM | [3] 15.5 µM | [4] 23.7 µM | [5] 27.6 µM | [6] 26.6 µM
inactive: [8] | [9]

Cn1c(=O)c2c(ncn2CC(=O)O)n(C)c1=O
not listed: [1] | [11] | [12] | [13] | [14] | [15] | [16]
inactive: all other assays above

Cc1cc(C(C)(C)C)c(O)c(C(C)(C)C)c1
not listed: [1] | [11] | [12] | [13] | [14] | [15] | [16]
inactive: all other assays above

O=[N+]([O-])c1nccn1CO[C@@H](CO)[C@H](O)CO
not listed: [1] | [11] | [12] | [13] | [14] | [15] | [16]
inactive: all other assays above

Nc1ccc([N+](=O)[O-])c(C(F)(F)F)c1
not listed: [1] | [11] | [12] | [13] | [14] | [15] | [16]
inactive: all other assays above

O=C(COCCOCCOCC(=O)Nc1c(I)cc(I)c(C(=O)O)c1I)Nc1c(I)cc(I)c(C(=O)O)c1I
inactive: [1] | [3] | [4] | [5] | [6] | [7] | [8] | [9] | [10]

Cc1ccc2c(Cl)cc(Cl)c(O)c2n1
inactive: [17] | [2] | [3] | [4] | [5] | [6] | [7] | [8] | [9]

Cc1cc(=O)oc2cc(O[C@@H]3SC[C@@H](O)[C@H](O)[C@H]3O)ccc12
not listed: [1] | [11] | [12] | [13] | [14] | [15] | [16]
inactive: all other assays above
